# Assay results published in PubChem BioAssay (NCI).
# About 79,000 compounds went through this panel and 15% of them were active in at least one assay; those are over-represented in the sample as a whole. A number with no mark means an inactive call. The source made the active and inactive calls. Rule as the data show it: active = growth inhibition above about 70%; inactive = the rest.
# Columns and labels:
# [1] = NCI Yeast Anticancer Drug Screen. Data for the rad50 strain (AID 155);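 also: 0% = growth of vehicle-only cultures of the same strain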; settings: S. cerevisiae rad50 strain growth inhibition, active compounds read high
# How it was run: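 Readout: growth inhibition relative to vehicle-treated cultures. Compound exposure was carried out in a genetically defined yeast strain deficient in DNA damage repair.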
# [2] = NCI Yeast Anticancer Drug Screen. Data for the mec2-1 strain (AID 157); settings: S. cerevisiae mec2-1 strain, active compounds read high
# How it was run: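 Mutant yeast (mec2-1) grown with compound; growth inhibition relative to vehicle control reported.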
# [3] = NCI Yeast Anticancer Drug Screen. Data for the sgs1 mgt1 strain (AID 161);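 also: 0% = growth of cultures given vehicle only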; settings: S. cerevisiae sgs1 mgt1 strain, active compounds read high
# How it was run: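 Compounds are added to genetically altered yeast, and growth is compared with cultures given vehicle alone to give percent inhibition.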
# [4] = NCI Yeast Anticancer Drug Screen. Data for the cln2 rad14 strain (AID 165);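 also: 0% = growth equal to vehicle treated cultures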; settings: S. cerevisiae cln2 rad14 strain, active compounds read high
# How it was run: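 Readout is yeast growth inhibition versus vehicle-treated controls, using a strain with cln2 and rad14 alterations exposed to compound.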
# [5] = NCI Yeast Anticancer Drug Screen. Data for the bub3 strain (AID 167); settings: S. cerevisiae bub3 mutant strain, active compounds read high
# How it was run: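 Readout: yeast growth inhibition, expressed relative to vehicle-only wells. The test organism is a mutant strain from a panel with lesions in DNA repair or checkpoint genes.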
# [6] = NCI Yeast Anticancer Drug Screen. Data for the mlh1 rad18 strain (AID 175); settings: S. cerevisiae mlh1 rad18 strain growth inhibition, active compounds read high
# How it was run: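 Genetically defined yeast (DNA repair-deficient) exposed to compounds; growth inhibition determined relative to vehicle.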
# [7] = at 5.0 µM (retest, dose inferred, filed as 0.5)
# [8] = at 50.0 µM (retest, dose inferred, filed as 5.0)
SMILES,"growth inhibition [1, 7]","growth inhibition [1, 8]",growth inhibition ([1]; at 50.0 µM),"growth inhibition [2, 7]","growth inhibition [2, 8]",growth inhibition ([2]; at 50.0 µM),"growth inhibition [3, 7]","growth inhibition [3, 8]",growth inhibition ([3]; at 50.0 µM),"growth inhibition [4, 7]","growth inhibition [4, 8]",growth inhibition ([4]; at 50.0 µM),"growth inhibition [5, 7]","growth inhibition [5, 8]",growth inhibition ([5]; at 50.0 µM),"growth inhibition [6, 7]","growth inhibition [6, 8]",growth inhibition ([6]; at 50.0 µM)
COc1ccc(OC(=O)c2ccccc2)c2c1C(=O)C=CC2=O,5%,38%,92.7% (active),10%,38%,84.2% (active),-38%,21%,90.2% (active),0%,18%,51.5%,-1%,24%,76.8% (active),9%,24%,67.8%
CN(C)C1=NC(N(C)C)=C2C=CC=C12,-3%,49%,66.2%,-2%,51%,43.8%,-4%,34%,33.4%,-3%,40%,72.5% (active),2%,73% (active),82.2% (active),-6%,71% (active),86.8% (active)
NCc1ccc(O)c(O)c1O,-2%,78% (active),14.9%,8%,80% (active),14.4%,8%,61%,38.2%,-16%,52%,-2.75%,-2%,82% (active),81.4% (active),-22%,83% (active),16.3%
Cc1nc2[nH]cc(C)c2c(=O)[nH]1,6%,-11%,-24.8%,-4%,-14%,-2.25%,-1%,-7%,4.1%,-11%,-4%,35.1%,2%,-15%,4.6%,-10%,-14%,-8.2%
O=[N+]([O-])c1cc(Cl)ccc1S(=O)(=O)c1ccccc1,-19%,75% (active),77.2% (active),-31%,30%,62.1%,-7%,57%,78.8% (active),22%,40%,47.5%,-13%,79% (active),76.6% (active),-25%,75% (active),79.7% (active)
COC(=O)c1cc(-c2ccc(C)cc2)c2c(=O)n(-c3ccccc3)[nH]c2n1,8%,75% (active),72.9% (active),5%,71% (active),94.9% (active),-7%,51%,51.1%,11%,87% (active),94.8% (active),4%,69%,92.8% (active),-3%,85% (active),85.9% (active)
Cc1ccc(C2(O)c3ccccc3-c3ccccc32)cc1,4%,98% (active),99.2% (active),8%,100% (active),99.2% (active),15%,99% (active),99.2% (active),-9%,99% (active),98.2% (active),-8%,99% (active),99.3% (active),-4%,98% (active),99% (active)
N=C1C(=O)c2ccccc2-c2ccccc21,-93%,97% (active),96.3% (active),-25%,99% (active),96.3% (active),-35%,98% (active),97.3% (active),-75%,98% (active),91.3% (active),-20%,97% (active),97% (active),-86%,97% (active),95.7% (active)
Cc1cc(=O)[nH]c2cc3oc4ccccc4c3cc12,30%,94% (active),95.2% (active),-5%,39%,32.4%,11%,40%,17.6%,9%,36%,68.1%,-13%,45%,81% (active),23%,80% (active),78.9% (active)
CCCCCCCCCCCCNCc1ccc(O)c(OC)c1,95% (active),97% (active),97.3% (active),97% (active),98% (active),97.4% (active),99% (active),97% (active),44.1%,93% (active),97% (active),95.7% (active),96% (active),97% (active),97.8% (active),98% (active),97% (active),97.5% (active)
Clc1ccc(N2CCN(CCCN3CCN(c4ccc(Cl)cc4)CC3)CC2)cc1,-2%,29%,67.9%,-6%,35%,18.5%,-14%,74% (active),81.2% (active),-3%,30%,6.25%,-3%,24%,24.9%,4%,42%,31.8%
CC(=O)N(C1=C(Cl)C(=O)c2ccccc2C1=O)c1ccc(C)cc1,99% (active),99% (active),99.5% (active),100% (active),100% (active),99.5% (active),100% (active),100% (active),99.6% (active),100% (active),98% (active),94% (active),99% (active),99% (active),96.5% (active),100% (active),100% (active),99.5% (active)
N#CSc1ccc(Nc2ccc(SC#N)cc2)cc1,98% (active),98% (active),98.4% (active),99% (active),99% (active),97.6% (active),99% (active),99% (active),98.4% (active),99% (active),98% (active),97.7% (active),98% (active),97% (active),98.2% (active),99% (active),94% (active),97.8% (active)
COc1ccc2c(C(=O)c3ccccc3)c3[n+](cc2c1OC)CCc1cc2c(cc1-3)OCO2,-1%,38%,65.7%,-21%,22%,53.6%,-4%,20%,52.1%,-4%,21%,30.1%,-4%,24%,50.3%,-2%,24%,75.5% (active)
CC(=O)N1c2ccccc2Sc2ccc3ccc(C(=O)CCl)cc3c21,81% (active),97% (active),87.2% (active),83% (active),98% (active),90.5% (active),92% (active),98% (active),89.9% (active),70% (active),97% (active),88.3% (active),93% (active),97% (active),89.2% (active),65%,97% (active),87.8% (active)
O=C(O)C(Cc1cc(I)c(O)c(I)c1)C1CCCCC1 (configuration not stated),12%,99% (active),99.2% (active),8%,99% (active),99.2% (active),3%,97% (active),99.3% (active),7%,99% (active),99% (active),-11%,99% (active),99.3% (active),6%,99% (active),98.8% (active)
C[CH2][Ge]([CH2]C)[CH2]C.C[CH2][Ge]([Cl])[CH2]C.C[CH2][Ge][CH2]C,19%,96% (active),98% (active),15%,98% (active),98.6% (active),23%,96% (active),98.1% (active),8%,94% (active),97% (active),17%,96% (active),98.2% (active),12%,95% (active),98.2% (active)
O=C1c2ccccc2CCC1C(O)(C(F)(F)F)C(F)(F)F (configuration not stated),19%,13%,-5.3%,16%,7%,-3.6%,22%,7%,-35.8%,4%,11%,10.9%,-12%,1%,31.6%,22%,20%,-11.3%
O=C(/C(=C/c1ccc(Cl)cc1)c1ccccc1)c1ccc(O)cc1,94% (active),94% (active),95.8% (active),64%,97% (active),95.5% (active),94% (active),94% (active),96.5% (active),53%,92% (active),92.5% (active),89% (active),95% (active),97.3% (active),96% (active),95% (active),97% (active)
